Results: PubChem BioAssay (NCI)
This is part of a sample that, as a whole, favours compounds with a hit. Of some 83,000 tested, about 20% had one in any assay.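 Plates (96-well) were seeded with cells, treated with compound at one concentration, and incubated for 48 hours before percent growth was determined.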 The source made the active and inactive calls.

What follows are compounds tested on TK-10 renal (assay: NCI-60 one-dose screen, 48 h (100 = growth as untreated, 0 = no growth, -100 = all killed)). Conditions: 10 µM unless noted.
Procedure: Growth inhibition of the TK-10 human tumor cell line is measured as a screen for anti-cancer activity. Cells are grown in 96 well plates and exposed to the test compound for 48 hours. Compounds are tested at a single concentration, which is 10^-5 M for most compounds. The reported endpoint is percent growth (GI% or GIPRCNT), where numbers from 0 - 100% represent growth inhibition, and numbers from -100% - 0 represent cell death. For example, a value of 40 represents 60% growth inhibition. A value of 0 means no net growth occurred over the course of the experiment. A value of -40 indicates 40% of cells at the beginning of the experiment died by the end of the experiment. A value of -100 means all cells are dead at the end of the experiment.
NCI-60 Human Tumor Cell Lines Screen was performed using the standard one-dose NCI protocol, which is described in more detail at https://dtp.cancer.gov/discovery_development/nci-60/default.htm.
Compounds with GIPRCNT values below 10 were considered active. Activity score was based on GIPRCNT using the following formula: […]
Score is 0 for GIPRCNT values of 100 or above, 50 for GIPRCNT values of 0, and 100 for GIPRCNT values of -100.

SMILES	growth
CN(C)c1ccc(-c2c(NC(C)(C)C)nc3c(OCCc4ccccc4)cccn23)cc1	52.1% (inactive)
CC(C)(C)Nc1nc2c(OCCc3ccccc3)cccn2c1-c1cccc(F)c1	-6.22% (active)
CC(C)(C)Nc1nc2c(OCCc3ccccc3)cccn2c1-c1ccccc1Cl	10.6% (inactive)
CC(C)(C)OC(=O)N1C(=O)c2c(c3c4ccccc4[nH]c3c3ccc4ccccc4c23)C1=O	36.8% (inactive)
COc1cc(-c2nc3ccc(-c4nnc(SCC(=O)Nc5ccc(C(=O)/C=C/c6ccc(Cl)cc6)cc5)o4)cc3[nH]2)cc(OC)c1OC	120% (inactive)
Cn1ccnc1C(=O)/C=C/c1ccc(NC(=O)Nc2ccccc2)cc1	85.9% (inactive)
CC(=O)Oc1ccccc1C(=O)Nc1cc(C(C)C)ccc1C	21% (inactive)
COc1ccc(NC(=O)c2sc3nc(-c4cnccn4)cc(-c4cccs4)c3c2N)cc1	105% (inactive)
COc1cc(/C=C/C(=O)c2cc(OC)c(OC)c(OC)c2)ccc1Oc1nc(NCCO)nc(N2CCOCC2)n1	20.9% (inactive)
O=C(N/N=C/c1ccc([N+](=O)[O-])s1)c1[nH]c2ccc(Br)cc2c1-c1ccccc1	83.3% (inactive)
CCOC(=O)c1c(NC(=O)c2cccc(C(F)(F)F)c2)sc2cc(O)ccc12	183% (inactive)
C=C1CC[C@H]2[C@@](C)(CCC3OC(c4ccc(OCc5cn(C6CC(OC(C)=O)C(OC(C)=O)C(COC(C)=O)O6)nn5)cc4)OC[C@]32C)[C@@H]1/C=C/C1=CCOC1=O (stereo not given in full)	119% (inactive)
O=c1/c(=C\c2ccc(-c3ccccc3)o2)sc2nc(-c3ccccc3)nn12	95.1% (inactive)
O=C(c1ccc(O)cc1)C1[C@H](c2ccc(Cl)cc2)[C@@H](c2ccccc2)NC12C(=O)Nc1ccc(Cl)cc12 (stereo not given in full)	66.9% (inactive)
O=C(Nc1nc2ccc(O)cc2s1)c1cccc(C(F)(F)F)c1	80.8% (inactive)
NS(=O)(=O)c1cccc(Nc2nc(SCC(=O)c3ccc(Cl)cc3)nc3ccccc23)c1	123% (inactive)
COc1cc(/C=C/C(=O)c2ccc(C)cc2)ccc1Oc1nc(NCCO)nc(N2CCOCC2)n1	125% (inactive)
C#Cc1nc(C2=C(C)C(O)/C(=N/O)C2)cs1 (stereo not given)	162% (inactive)
Cc1cc(C(=O)Nc2sc3c(c2C(N)=O)CCC(=O)C3)ccc1OCCN1CCCCC1	148% (inactive)
CCN(CC)c1ccc(C=O)c(OCc2cn(CC(=O)Nc3ccc(Cl)cc3)nn2)c1	83.8% (inactive)

SMILES	growth
Nc1cc(-c2c[nH]c3ccc(Cl)cc23)nc2cc(-c3c[nH]c4ccc(Cl)cc34)nn12	66.2% (inactive)
CNC(=O)c1cc(-c2ccc(NC(=O)Nc3ccc(N4CCOCC4)c(C(F)(F)F)c3)cc2)nc2cccnc12	156% (inactive)
Nc1c(C(=O)c2ccc(Br)cc2)oc2nc(-c3cnccn3)cc(-c3cccs3)c12	172% (inactive)
C#Cc1nc(C2=C(C)C(OC(C)=O)/C(=N/OC(C)=O)C2)cs1 (stereo not given)	203% (inactive)
Cc1[nH]nc2ncc(C#Cc3cncc(C(=O)Nc4ccc(CN5CCN(C)CC5)c(C(F)(F)F)c4)c3)cc12	27.8% (inactive)
O=C(CSc1nnc(-c2ccc3nc(-c4ccc(Cl)cc4)[nH]c3c2)o1)Nc1ccc(C(=O)/C=C/c2ccc(Cl)cc2)cc1	129% (inactive)
COc1ccc(/C=C2\SC(=Nc3cc(C)on3)NC2=O)cc1	106% (inactive)
CCN1C(=S)N(CC)C2C1NN=C1SC(c3ccccc3)=CC(=O)N12 (stereo not given)	103% (inactive)
Nc1cc(-c2c[nH]c3ccccc23)nc2cc(-c3c[nH]c4ccccc34)nn12	89.4% (inactive)
Cn1c(SCC(=O)c2cccs2)nc2ccccc2c1=O	177% (inactive)
Cn1c(SCC(=O)Nc2ccc(-c3nc4ccc([N+](=O)[O-])cc4[nH]3)cc2)nc2ccccc2c1=O	132% (inactive)
Cn1ccnc1C(=O)/C=C/c1ccc(NC(=O)Nc2ccc(F)cc2)cc1	106% (inactive)
N[C@@H](Cc1cn(-c2c3ccccc3nc3ccccc23)nn1)C(=O)O	140% (inactive)
C=CCn1c(SCC(=O)c2ccc(Br)cc2)nnc1-c1c[nH]c2ccccc12	134% (inactive)
COc1ccc(Cc2nn(CC(=O)N/N=C/c3ccc(Cl)cc3)c(=O)c3c(C)noc23)cc1	95.5% (inactive)
CCOC(=O)c1c(Nc2ccccc2)nn2c(N)c(C#N)c(-c3ccccc3)nc12	105% (inactive)
COc1cc(/C=C/C(=O)c2cc(OC)c(OC)c(OC)c2)ccc1OCc1ccc(F)cc1	159% (inactive)
Cc1cccc(/C=C/c2nn3c(-c4ccco4)nnc3s2)c1	101% (inactive)
CNC(=O)c1cc(-c2ccc(NC(=O)Nc3ccc(N4CCN(C)CC4)c(C(F)(F)F)c3)cc2)nc2cccnc12	-89.1% (active)
CC(O)C(NC(=O)C1CCCN1C(=O)CNC(=O)C1CC(=O)NCC(=O)NC(Cc2c[nH]c3ccccc23)C(=O)NC(Cc2ccc(O)cc2)C(=O)NCC(=O)NC(CO)C(=O)NC(CCC(N)=O)C(=O)NC(Cc2c[nH]c3ccccc23)C(=O)N1)C(=O)NCC(=O)NC(CCC(N)=O)C(=O)NC(CCCNC(=N)N)C(=O)NC(CC(=O)O)C(=O)O (stereo not given)	116% (inactive)
